# Test results taken from PubChem BioAssay AID1508600 (Functional Genomics Laboratory (NCATS/FGL), 2020).
# Out of some 53,000 sequences screened, about 3,700 (7%) were called active. This is one part of a sample in which actives are shown more often than they occur. Values without a mark were called inactive.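 The calls were made as follows: active = gene knockdowns whose robust z-score for IL-1 alpha signal is at least 2 or at most -2, so actives lie on both sides; inactive = the rest.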
# Assay: Components of the Cytosolic LPS Sensing Pathway: Gene Identification via Genome-wide siRNA Screen;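 also: robust z of the log signal after scaling to non-targeting control siRNA wells of the plate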
# Details: RAW264.7 macrophages, IL-1a HTRF, actives lie on both sides, screened at 100 nM (by protocol), cells primed 5 h with Pam3CSK4 first
# Procedure, shortened: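 Mouse macrophage line RAW264.7 is transfected with siRNA (100 nM final), grown 48h, primed with TLR ligand Pam3CSK4 5 h and given intracellular LipidA 24 h. IL-1a in supernatant is read by HTRF and viability by luminescence.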
row,Sequence,z-score
1,GCCUCUUAGUAGAGACAGUTT against Naa80,-0.725
2,GGCAUUGAGAUGAAAUGAATT against 4933427E11Rik,-2.5 (active)
3,GGGACAGUUUUCGGACUUCTT against S1pr4,-0.362
4,GGCUUUUUCUACAUGCGCCTT against Olfr1104,-0.236
5,GCUCAGACAAGAAUUGCUATT against Specc1,-0.612
6,CCAUGUUCGGACGUGGUCUTT against Shkbp1,-1.17
7,CCCGCUAUUUGGUGCUAACTT against Amh,3.21 (active)
8,CCCAUUCUGUAUAUAGUGCTT against Adam6a,-0.0363
9,CGAUGUGGACGAGAAGCUATT against Asap2,-0.702
10,GGCUAACCGAAGCCAUCCUTT against Tceal9,0.969
11,CCAUCCGUAACAUCGACUGTT against Mboat7,-0.293
12,UGGUUGUGAUCAACAGAAUTT against Cyp2d12,-0.933
13,GGAAAGGUUUAAUCAUGAATT against Spred1,0.602
14,GGGAAGUUAUAAUGGAAGUTT against Rps15a,2.46 (active)
15,GGCUCUAGAAGCGAGAAUCTT against Six6,-0.234
16,GCAUUACACUUAACUGACGTT against Zfp652,-1.28
17,GGUGACUUCCACUCUAACUTT against Sohlh2,-2.57 (active)
18,GGGCUAUGCAGACCUGUACTT against Cyb561,-2.45 (active)
19,GGACUAUCAUCUGAUGCCATT against Klhl18,2.45 (active)
20,CCAGAAUACUGGGAUACAATT against B4galnt3,-0.577
21,GGGCUGGCUACGAUAAGCUTT against Tes,1.53
22,GGCAAGGAUGAUGUCUUCGTT against Upk1a,-1.33

row,Sequence,z-score
1,GGAAGAUAAUAUCCUUUGGTT against Olfr734,-1.02
2,GGUUGCAUUGUAGGGUUGGTT against Olfr129,0.221
3,GGCUCAACCAAGAAAGGCUTT against 4930591A17Rik,-1.28
4,GGUGUUGCUUAUCAUCGGCTT against Mrgprh,-2.03 (active)
5,GGCUGAUCCAUUUUCACAATT against Adam6a,-2.77 (active)
6,GCCAAACACUCGACUCUAATT against Gm11733,-0.823
7,GGAAACCGUUUUUUUUUUCTT against Appbp2,2.16 (active)
8,GGUAGAAUCCGGUUACCACTT against Tox,0.704
9,GGGUCUCCAAUCCCUCAGUTT against Kir3dl2,0.489
10,GCAUCAGUAGAAACCCACATT against Tmigd3,0.872
11,CCGGACCUCUGCGCAAUUUTT against Npb,0.289
12,CGGAAUGCCAAAGAUGUGGTT against Sult1d1,-0.872
13,GGAAGACAGGGACAAUACCTT against Car15,-2.36 (active)
14,GACCACCAGAAAGUUUCACTT against Lfng,0.339
15,GGAAAUCGAGGUUACAAGUTT against Isy1,-2.64 (active)
16,GGUAACUGGGAAUUGUGUUTT against Vti1a,0.812
17,GGCAAUGGCACUGAAGUCATT against Olfr994,-0.0376
18,GGAUUUCUUUGUCAGUACUTT against Il22ra2,0.791
19,CCUUCGUAGCCUGUAUCAUTT against Myadm,-0.173
20,GAACACCCUGCCGACCAAATT against Tmsb10,-0.242
21,GGAAAAAAUCUGCAUCCGATT against Neu1,-0.415
22,GGAAGAGGACAACCAGCUCTT against Cd82,0.59

row,Sequence,z-score
1,CCACUAUGUUCUCUGGAUATT against Llgl1,-0.218
2,GGUUCUGGUUUAGAUGCUATT against H2aw,2.36 (active)
3,GGCAAAAGAAUCGUUCUCATT against Ppat,-0.848
4,GGAACUGAAAUUCAGUUGGTT against Azin1,0.218
5,GCCGAGCUCAAUGUGGGUATT against Bsn,1.11
6,GGUUGGAAAUUGGACAGGATT against Col6a3,2.22 (active)
7,GGAUUUAGCCAUGGAUUUCTT against Zfp473,-1.17
8,GCUGAACCUGCAGCACAUCTT against Mettl7a2,-0.0665
9,CGUGGCUAGGUUAUUUAAATT against Htr1d,1.01
10,GGCGGAUCUCUUGAGUGUUTT against Glyctk,0.213
11,GGAGACAACUGUCAAGCUGTT against Igdcc4,-0.0921
12,GGCAUCAAUAGGAAGAUGCTT against Rgs19,0.182
13,GCCAACGAGAGUAAACACGTT against 5930403N24Rik,-0.0706
14,GGCAUCGAGAUUUAAUUGATT against Usp27x,-0.179
15,GGGAAGCUUUACUUUUUAATT against Mapk4,2.05 (active)
16,GCCUCAAUGGCACUCAAAUTT against Mdc1,-0.217
17,GGAAAUGCAGUUGUGAAUGTT against Rab4a,-2.03 (active)
18,CGUAUUGUUUCCUAGCACATT against Arhgef38,2.08 (active)
19,GCUGAAAUCCAGGAUAGAGTT against Zw10,-2.03 (active)
20,GGUAGUGAGUACUUUGGAATT against Amy2a5,-1.16
21,CGCAGGUAAUUUGUUUGUGTT against Mtnr1b,1.16
22,GGGCAGCUACGUCAUUAAGTT against Prkg2,-0.442

row,Sequence,z-score
1,GGAUCAUAAAAAGAAUCACTT against Gpr21,0.851
2,CCAAGUUUUCAAAACAAACTT against Aqp3,-0.0587
3,GGCUCAAUUUGGAAAGGACTT against Anxa8,-0.586
4,CCUCUCAGUGGUUGAAAUGTT against Wdr5,-2.46 (active)
5,CGAUUUCAUCGAACACUUCTT against Ccnd1,1.37
6,GGAAAGACCACCAAAUCCCTT against Dpy30,1.48
7,GGUUCAUAAUGCCUUCAAGTT against Olfr1449,0.719
8,GGAUAAUUCACAGUUCAAATT against Tlk1,1.14
9,GGAACUGAAGGGCAAUAUCTT against Kifc5b,1.99
10,GGACAAGAACUUAGUGAUGTT against Emc9,0.522
11,GGAAAGAAACUUAAAGUGGTT against Tfdp1,2.64 (active)
12,GUGGGAAUUCUGAAAAAUATT against Vmn1r231,0.301
13,CCAUCAGGUUUAAGUCGUATT against Vps36,-0.698
14,GCUUAUAAAGUAGUGGUUUTT against Wnt2b,-0.384
15,GCCCGCACAAUCGUACUUUTT against Ccl28,-1.2
16,GGGAUGACCUGCCAUUCAUTT against Atp7a,3.47 (active)
17,CGAAGGUCUGUUCGAGAACTT against Morn4,0.668
18,GCUACUCUUUGUCUCAUGUTT against Hexb,-0.826
19,GGAGUUGUUACUCUAUUUUTT against Pkd2l2,-0.426
20,GCCAAGUGGUGACAUCAACTT against Ralgds,2.7 (active)
21,GCAAGUAACUACCAGAGUATT against Cfap20,-0.488
22,GGAAUGUCUAUCACAAUGGTT against Vmn1r230,1.78

row,Sequence,z-score
1,GUUUUACAAAUUCCUCCAUTT against Olfr1447,0.345
2,CCUAGUGAAUCCUCUCGUATT against Eqtn,0.178
3,GGACAAUAUCAGAAAGAGUTT against Purg,1.13
4,GGCAGAAACAGUCCUUGUUTT against Gfra4,-1.54
5,GGAUAGUCAGAAAUGGAAATT against Chmp4c,-0.43
6,UGUAACCAUGGUUACCGUGTT against Olfr1513,0.311
7,CCAAAUGAGGCUACCACAATT against Socs7,-0.0785
8,GGAGAGUAACAAUUAUGAATT against Pcdha9,0.983
9,GGUGCUGGCAACCUUUUGUTT against Masp1,0.16
10,GCAAAUUAGGCUCUUAUCCTT against 4930402H24Rik,-0.333
11,GGGAGAGUCUUGGCAACUUTT against Btbd17,-2.12 (active)
12,GGAGGAAUACAAAUUCAAGTT against Vamp5,1.37
13,CGUCCAUAGAACAAUUGCATT against Rnase12,2.82 (active)
14,GGUAUGGUUUCUAUAACAATT against Arsj,0.814
15,CGCACCUUUCUUUGGAAUGTT against Rab1b,1.72
16,CCCGCUAUUACGUUUUUCUTT against Mtarc2,-0.498
17,GUGUGAACAGAGGCAGAAATT against Xlr3a,-2.46 (active)
18,GCAACUAUGAACAAGAAUCTT against Grm3,-0.0322
19,GGCAGAUGAUGGUCCAUGCTT against Tfpi,-1.63
20,CCUUGUUAGAGCAUUACAATT against Rprd1a,1.34
